Assay results published in PubChem BioAssay (NCI).
The panel holds about 83,000 compounds, 20% with a hit somewhere; the sample as a whole holds those more often.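 Single-concentration screen, 48 h exposure, 96-well plates. Endpoint: percent growth. Below 10 = active.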 A number with no mark means an inactive call. Active and inactive are the calls of the source.

These molecules were tested on HL-60(TB) leukemia (assay: NCI-60 one-dose screen, 48 h (100 = growth as untreated, 0 = no growth, -100 = all killed)). Conditions: 10 µM unless noted.

First: Brc1cnc2ccccc2c1
Second: C=NNc1ccccc1
The growth of the first is lower: 89.1% for the first, 117% for the second.

Compared with O=C(Nc1ccc(Cl)cn1)C1(c2ccccc2)CCCCC1, O=C(O)c1nn(-c2ccc(Cl)cc2)nc1N1CCCC1 is higher in growth: 51.5% for the first, 97% for the second.

Compared with CCCCCCCCSc1ncnc2c1ncn2CO, O=C(OCCCCOC(=O)n1cnc2ccccc21)n1cnc2ccccc21 is higher in growth: 94.5% for the first, 104% for the second.

Going from CCCC(=O)OCC(COC(=O)CCC)OC(=O)CCC to COc1cc2c3c(n(CCCCNCCCn4c5c(c6cc(OC)c(OC)cc6c4=O)C(=O)c4cc6c(cc4-5)OCO6)c(=O)c2cc1OC)-c1cc2c(cc1C3=O)OCO2, the growth falls from 100% to 93.7%.

First: COC(=O)C1OC1c1cc([N+](=O)[O-])ccc1OC (stereo unspecified)
Second: CC(=O)c1ccc(C)c(N)c1
The growth of the first is higher: 99.1% for the first, 94.8% for the second.

Going from Cc1cc2c(C#N)n3c(c2cc1C)C(=O)C(c1ccccc1)Oc1ccccc1-3 (stereo unspecified) to O=C(N/N=C/c1ccc(Oc2ccccc2)cc1)c1cnn2c1NC(c1ccccc1)C2 (stereo unspecified), the growth rises from 36.3% to 78.6%.

C=CC(=O)NCCOc1cccc(Nc2cc(NCCCNC(=O)C3CCC3)c(Br)cn2)c1 was tested, and the growth was -55% (active).
In the case of COc1cc(Cl)c(C)cc1NC(=O)c1cc2ccccc2cc1O, the growth is reported as 9.27% (active).
In the case of CCOC(=O)c1nnn(-c2no[n+]([O-])c2-c2ccc(OC)cc2)c1COc1cccc2cccnc12, the growth is reported as -18.3% (active).

Brc1cccc(-c2cc(-c3ccc4c(c3)OCCCO4)[nH]n2)c1 showed a growth of 47.7% [25 µM].
